# Source: PubChem BioAssay (EPA / NIEHS)
# “And” between values parts separate entries of the source, which are not always exact repeats. Equal entries are not always repeated. Some compounds were tested as several samples or in several runs, with calls that do not always agree. The source made the active and inactive calls. The calls were made as follows: active = hit-call score of the fitted dose curve at least 0.9, where 1 is the maximum; inactive = score below 0.9.
# Test: ATG_BRE_CIS: Attagene CIS-FACTORIAL HepG2 Assay for human Bone Morphogenetic Protein (BMP) Response Element (BRE) (AID 2282933)
# Conditions: HepG2 BMP response element reporter, Attagene transcription factor profiling; actives raise or lower the signal
# Procedure: ATG_CIS is a cell-based, multiplexed-readout assay that uses HepG2, a human liver cell line, with measurements taken at 24 hours after chemical dosing in a 24-well plate.ATG_BRE_CIS is one of 52 assay component(s) measured or calculated from the ATG_CIS assay. It is designed to make measurements of mRNA induction, a form of inducible reporter, as detected with fluorescence intensity signals by Reverse transcription polymerase chain reaction (RT-PCR) and Capillary electrophoresis technology.Data from the assay component ATG_BRE_CIS was analyzed into 1 assay endpoint. This assay endpoint, ATG_BRE_CIS, was analyzed with bidirectional fitting relative to DMSO as the negative control and baseline of activity. Using a type of inducible reporter, measures of mRNA for gain or loss-of-signal activity can be used to understand the reporter gene at the transcription factor-level as they relate to the gene SMAD1. Furthermore, this assay endpoint can be referred to as a primary readout, because this assay has produced multiple assay endpoints where this one serves a reporter gene function. To generalize the intended target to other relatable targets, this assay endpoint is annotated to the dna binding intended target family, where the subfamily is Smad protein.
# Human liver HepG2 cells are transiently transfected with multiple reporter transcription units (MRTUs) in 6-well plates using FuGene 6 reagent (Roche; 3 ml FuGene/1 mg DNA). The MRTU constructs are regulated by a cis-regulating element (promoter). […] A major difference between the CIS and TRANS system is that in CIS activities of endogenous TFs are measured, whereas the TRANS assay evaluates changes in activities of exogenous, chimeric NR-Gal4 proteins. […] At the end of 24 hour incubation, total RNA was isolated using TriZol reagent (Invitrogen). The isolated RNA is then reverse-transcribed using oligo(dT) primer and Mo-MLV reverse transcriptase (Invitrogen) with DNAse I (Ambion) treatment for 30 min. The one-tenth of the produced cDNA was amplified by PCR using Taq DNA polymerase (Invitrogen) and two reporter sequence-specific primers. The PCR products were fluorescently labeled by primer extension with 6-arboxyfluorescein (6-FAM) 5'-labeled reporter sequence-specific primer (2 min at 95 C, 20 s at 68 C and 10 min at 72 C) and these products were digested with 5U of HpaI (New England Biolabs) for 2h at 37 C. The fragments were purified using Qiaquick PCR columns (Qiagen), analyzed on an ABI 3130xL genetic analyzer (Applied Biosystems) with peak positions identified by using a set of X-rhodamine (ROX)-labeled MapMarker1000 molecular weight standards (BioVentures). The raw capillary electrophoresis data was processed using Attagraph software (Attagene).
SMILES,outcome,AC50
O=S1(=O)CCCO1,inactive,
OCC(CO)(CO)CO,inactive,
C[Si](C)(C)C(F)(F)C(F)(F)C(F)(F)F,inactive,
Cc1nc(-c2ccccn2)ncc1C(=O)Nn1cc(C)c2cc(F)ccc21,inactive,
O=c1[nH]cnc2c1ncn2[C@H]1CC[C@@H](CO)O1,inactive,
NC(=O)NN=Cc1ccc([N+](=O)[O-])o1,inactive,
NC(=O)N(O)[C@@H]1COc2cc(OCc3ccccc3)ccc21,inactive,
NC(N)=O,inactive,
CCOc1ccc2[nH]cc(C(=O)NCc3ccccc3)c(=O)c2n1,inactive,
CC(C)CC(C)O (stereo not given),inactive,
CC(C)C(=O)Nc1ccc([N+](=O)[O-])c(C(F)(F)F)c1,,65.1 µM (active)
O=S(=O)(O)c1ccc(N=Nc2c(O)ccc3cc(S(=O)(=O)O)ccc23)cc1,inactive,
c1ccc2c(c1)-c1cccc3c1c-2cc1ccccc13,inactive,
OC[C@H]1O[C@@H]2O[C@H]3[C@H](O)[C@@H](O)[C@@H](O[C@H]4[C@H](O)[C@@H](O)[C@@H](O[C@H]5[C@H](O)[C@@H](O)[C@@H](O[C@H]6[C@H](O)[C@@H](O)[C@@H](O[C@H]7[C@H](O)[C@@H](O)[C@@H](O[C@H]1[C@H](O)[C@H]2O)O[C@@H]7CO)O[C@@H]6CO)O[C@@H]5CO)O[C@@H]4CO)O[C@@H]3CO,inactive,
c1ccc(C(O[C@@H]2CCCN(CCc3ccc4c(c3)OCO4)C2)c2ccccc2)cc1,,33 µM (active)
OC(O)(C(F)C(O)(O)C(F)(F)F)C(F)(F)F,inactive,6.79 µM (active)
CCCCCCOC(=O)CC(CC(=O)OCCCCCC)(OC(=O)CCC)C(=O)OCCCCCC,inactive,
Cc1cccc(O)c1C,inactive,
OCc1ccccc1,inactive,

SMILES,outcome,AC50
OCc1c[nH]c2ccccc12,inactive,48.6 µM (active) and 85.4 µM (active) and 50.3 µM (active)
CCCCCCCCCCCCCCO,,166 µM (active)
CCCCC(CC)C(=O)OCCOCCOCCOC(=O)C(CC)CCCC (stereo not given),inactive,
CCc1cccc(CC)c1N,inactive,
O=C(O)[C@H](O)[C@@H](O)C(=O)O,inactive,
CCc1ccc(O)c(C(C)(C)C)c1,inactive,
FC(F)(F)COC(OCC(F)(F)F)OCC(F)(F)F,inactive,
O=S(=O)(O)CCC(F)(F)C(F)(F)C(F)(F)C(F)(F)C(F)(F)C(F)(F)F,inactive,
O=C(O)c1cccc(C(=O)O)c1,inactive,
C[C@]12C=CC(=O)C=C1CC[C@H]1[C@@H]3C[C@@H](O)[C@](O)(C(=O)CO)[C@@]3(C)C[C@H](O)[C@@]12F,inactive,
C=CN1CCCC1=O,inactive,
CCOC(N)=O,inactive,
OCCC(F)(F)C(F)(F)C(F)(F)C(F)(F)F,inactive,
CNC(C)=O,inactive,
CCCc1ccccc1,inactive,
CCCCCCCCCCCCCCCCOS(=O)(=O)O,inactive,
CC(=O)c1ccccc1,inactive,
Cn1c(=O)c2[nH]cnc2n(C)c1=O,inactive,
NNC(=O)c1ccncc1,inactive,
